Source: PubChem BioAssay (Tox21)
Results filed as inconclusive are left out. Calls of active or inactive are those of the source. The call rests on the fitted dose curve; in most records, active means well fitted cell-killing curve with a large enough effect in the repeat runs; inconclusive means weak or mixed curves, or effect the other way; inactive means flat fitted curve, though single readings scatter.

Assay: qHTS RealTime-Glo MT Cell Viability Assay in HepG2 cells - 40 hour (AID 1224870); further: nearly all actives have a fitted effect of over 50% in size
Conditions: RealTime-Glo luminescence; series mostly up to 76.8 µM; activity change, negative = cytotoxic: at the top concentration
Description: National Center for Advancing Translational Sciences [NCATS]
NIH Chemical Genomics Center [NCGC]
U.S. Environmental Protection Agency [EPA]
National Institutes of Environmental Health Sciences [NIEHS]
National Toxicology Program [NTP]
U.S. Food and Drug Administration [FDA]
Measure of cell viability is critical in the cell-base assay. Analysis of cell viability is necessary for the characterization of cell responses to cytotoxic drugs and environmental stress. A RealTime-Glo MT Cell Viability Assay to monitor cell viability in real time of continues cell culture during 40 hours of compound treatment was used to screen Tox21 10K library compounds in HepG2 cells. The RealTime-Glo MT Cell Viability Assay is a nonlytic, homogeneous, bioluminescent method to measure cell viability in real time using a simple, plate-based method. The assay involves adding NanoLuc luciferase and a cell-permeant prosubstrate to cells in culture. Viable cells reduce the proprietary prosubstrate to generate a substrate for NanoLuc luciferase. This substrate diffuses from cells into the surrounding culture medium, where it is rapidly used by the NanoLuc Enzyme to produce a luminescent signal. The signal correlates with the number of viable cells, making the assay well suited for cytotoxicity studies.
Tox21 Assay Protocol Summary:
The mixture of HepG2 cell suspension and reagents were dispensed at 600cells/6 ul/well in 1536-well tissue culture treated black solid bottom plates using a Multidrop dispenser. After the assay plates were incubated at a 37 C/5% CO2 incubator for 5 hours, 23 nL of compounds dissolved in DMSO, positive and negative controls was transferred to the assay plate by a pintool work station. The plates were incubated at 37 C for 40 hours. The luminescence intensity were measured at 0h, 8h, 16h, 24h, 32h and 40h time points using ViewLux plate reader during compound treatment.
On the % scale 0 is the no-effect control and ±100 the full control effect.

Structure (SMILES)	activity change, negative = cytotoxic	Potency
CN1C(=O)NC(=O)C(C)(C2=CCCCC2)C1=O (stereo not given)	0.856% [at 35.3 µM] (inactive)	
CC(=O)CCC(C)=O	1.56% (inactive)	
CCOP(=O)(OCC)SCCSCC		inactive
CC(C)(CCl)C(=O)Cl	-5.45% (inactive)	
ClCC(Br)CBr (stereo not given)	0.693% (inactive)	
CC(C)N(CCC(C(N)=O)(c1ccccc1)c1ccccn1)C(C)C (stereo not given)	-0.911% [at 35.3 µM] (inactive)	
CC1C(=O)C[C@]2(C(C)C)C[C@H]12 (stereo not given in full)	2.08% (inactive)	
O=S1OC[C@@H]2[C@H](CO1)[C@]1(Cl)C(Cl)=C(Cl)[C@@]2(Cl)C1(Cl)Cl (stereo not given in full)	-15.5% (inactive)	
O=C1c2ccccc2C(=O)C1C(=O)C(c1ccccc1)c1ccccc1	-8.97% [at 35.3 µM] (inactive)	
Cc1cc(=O)[nH]o1	0.161% (inactive)	
CCCCOC(=O)c1ccccc1C(=O)OCc1ccccc1		inactive
CCc1ccc(C(=O)NN(C(=O)c2cc(C)cc(C)c2)C(C)(C)C)cc1	-17.3% (inactive)	
O=C(Nc1ccccc1)Nc1ccnc(Cl)c1	-21.2% (inactive)	
C=C(C#N)CCC#N	-3.21% (inactive)	
CO[C@@H]1[C@H](OC(=O)NC(=O)CCl)CC[C@]2(CO2)[C@H]1[C@@]1(C)O[C@@H]1CC=C(C)C	0.252% [at 15.8 µM] (inactive)	
CC(C)(C)C(O)C(Oc1ccc(Cl)cc1)n1cncn1 (stereo not given)	14.8% (inactive)	
CN1C(=O)C(O)N=C(c2ccccc2)c2cc(Cl)ccc21 (stereo not given)	-3.1% (inactive)	
c1ccc(CN2CCNCC2)cc1	1.24% [at 200 µM] (inactive)	
CCCCC(CC)COP(=O)(Oc1ccccc1)Oc1ccccc1 (stereo not given)	0.0085% (inactive)	
C#CCOC(C(=O)OCCN(C)C)(c1ccccc1)c1ccccc1	1.89% [at 35.3 µM] (inactive)	

Structure (SMILES)	activity change, negative = cytotoxic	Potency
CCCCCCCCOC(=O)c1ccc(C(=O)OCCCCCCCC)c(C(=O)OCCCCCCCC)c1	-22.4% (inactive)	
CN(N=O)c1ccc([N+](=O)[O-])cc1	-0.975% (inactive)	
O=[N+]([O-])c1ccc(F)c([N+](=O)[O-])c1	-12.8% (inactive)	
ClCc1ccccc1	4.54% (inactive)	
C=CC(=O)OC	-5.54% (inactive)	
CN(C)c1ccc(N(C)C)cc1	10.6% (inactive)	
CC(=O)c1cc2c(cc1C)C(C)(C)C(C)CC2(C)C (stereo not given)	-0.578% (inactive)	
COc1ccc(-c2ccccc2)cc1NNC(=O)OC(C)C	-15.4% (inactive)	
COC(N)=O	0.48% (inactive)	
O=S(=O)(O)C(F)(F)C(F)(F)C(F)(F)C(F)(F)F	3% (inactive)	
Cc1ccc(N)cc1C	0.833% (inactive)	
CCBr	-0.238% (inactive)	
c1cc2ccc3cccc4ccc(c1)c2c34	0.948% (inactive)	
CCOP(=S)(Oc1ccc([N+](=O)[O-])cc1)c1ccccc1 (stereo not given)	-2.15% (inactive)	
NCCCNCCCN	6.21% (inactive)	
Cc1ccc2ccccc2c1	0.379% (inactive)	
ClCCCCBr	10.3% (inactive)	
O=C(O)CC(Cl)C(=O)O (stereo not given)	-2.11% (inactive)	
CCCCc1c(C)nc(NCC)nc1OS(=O)(=O)N(C)C	-1.25% (inactive)	
BrCC(Br)C1CCC(Br)C(Br)C1 (stereo not given)	-0.204% (inactive)	
